Vaccinia Venus – vaccinia inhibition (Venus reporter). Vaccinia virus Venus reporter expression, fluorescence. Potency, µM (series often up to 36.5 µM), hits mostly inhibitors. hit rate 0.46% among 330,000; calls by dose curve; tested in A549 cells; also: nearly all actives have a fitted effect of over 30% in size
VACV mCherry inh – vaccinia inhibition (mCherry reporter) | AID 720579 | Vaccinia virus mCherry reporter infection, fluorescence | hit rate 0.63% among 310,000 | Potency, µM (top dose mostly 36.5 µM), hits mostly inhibitors; calls by dose curve; tested in A549 cells; also: nearly all actives have a fitted effect of over 35% in size
HCMV inh – human cytomegalovirus inhibition; AID 1259415; HFF cells, HCMV-luciferase reporter, 72 h; hits give low values; hit rate 4.5% among 410,000; activity change, negative = inhibition, % at 57.5 µM; in the data active = activity change below about -60%; inconclusive = no clear call, values can overlap the other calls; inactive = above about -39%
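Screen run at 2 compound doses on HFFs infected with reporter HCMV, MOI 1 PFU/cell. Luciferase activity from cell lysates at 72 h post infection gave inhibition relative to buffer-only and Salinomycin wells.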
HCV inh – blocks hepatitis C virus. Huh7.5.1 HCVcc-Cre infection, luciferase reporter, 44 h. Potency, µM (titrated, usually from 41.8 µM), usual class: inhibitors. hit rate 3.4% among 340,000
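After 44 h co-culture of compound, cells and HCVcc-Cre (~0.5 moi), substrate is added for 15 min at room temperature and luciferase measured over 15 sec. Cells were seeded at 1,000/well and pre-cultured 4 h.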
FMDV antiviral – antivirals against foot and mouth disease virus | Potency, µM (doses to about 57.9 µM), usual class: inhibitors | hit rate 1.2% among 410,000 | FMDV antiviral cell-based qHTS; calls by dose curve; tested in HEK293T cells; also: read-out not given here; nearly all actives have a fitted effect of over 45% in size
FBPA Giardia inh – blocks Giardia fructose-bisphosphate aldolase activity | Potency, µM (titrated, usually from 59.6 µM), actives largely listed as inhibitors | A8B2U2 | purified Giardia FBPA | AID 2451 | hit rate 0.71% among 290,000; also: nearly all actives have a fitted effect of over 55% in size
Target sequence (A8B2U2 whole entry, looked up): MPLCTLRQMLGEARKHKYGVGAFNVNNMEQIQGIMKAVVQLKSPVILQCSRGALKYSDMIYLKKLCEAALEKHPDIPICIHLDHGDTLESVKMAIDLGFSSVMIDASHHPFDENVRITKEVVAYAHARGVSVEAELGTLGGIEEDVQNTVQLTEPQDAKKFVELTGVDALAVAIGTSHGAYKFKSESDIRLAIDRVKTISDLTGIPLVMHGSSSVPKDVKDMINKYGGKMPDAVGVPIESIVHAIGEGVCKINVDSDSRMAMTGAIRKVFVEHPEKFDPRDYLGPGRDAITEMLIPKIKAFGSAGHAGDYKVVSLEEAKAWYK
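40 nM FBPA preincubated 10 min at RT with compound (up to 57.5 uM final), then substrate plus GAPDH/TPI/NAD/arsenate coupling and diaphorase/resazurin added. Fluorescence read after 20 min at RT, 525/598 nm.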
Of the large screens only hits and unclear results are named; the others gave an inactive call; ! = a repeat was not active. Rows were chosen to be rich in hits. Some 7.5% of all compounds tested hit in one or more screens of this group. Unless noted, calls follow the shape of the dose curve; as a rule, active = well fitted curve in the direction sought with a large enough effect; inconclusive = small, poorly fitted or top-dose-only effect, or another doubt; inactive = no such curve, though single readings can be large; an effect the other way counts as inactive or inconclusive.

COc1cc2c(cc1NC(=O)COC(=O)C1CC(=O)N(Cc3ccco3)C1)oc1ccccc12 (stereo not given)	HCV inh 4.5µM
CC(C)c1cc(C(=O)NC2CCCc3c2cnn3-c2ccccc2F)no1 (stereo not given)	HCMV inh -88, HCV inh 11µM
Fc1ccccc1CCNc1c2c(nc3ncnn13)CCCC2	Vaccinia Venus inconclusive, HCMV inh -77, HCV inh inconclusive
CC(=O)Nc1ccc(S(=O)(=O)N2CCN(CC(O)COc3ccc4ccccc4c3)CC2)cc1 (stereo not given)	Vaccinia Venus inconclusive, HCMV inh -87
CN(CC(=O)Nc1ccccc1Br)CC(=O)Nc1ccccc1C(F)(F)F	none
CC1CCN(C(=O)CN(Cc2ccc(F)cc2)S(C)(=O)=O)CC1	none
Cn1c(=O)c2c(nc(Sc3nc4ccccc4n3CC(=O)N3CCCCC3)n2C)n(C)c1=O	HCMV inh -63 (no result: VACV mCherry inh)
CN(C(=O)c1ccncc1)C1CCCN(Cc2ccccc2F)C1 (stereo not given)	none
COc1ccc(NC(=O)C[C@H]2C(=O)N(C3CCCCC3)C[C@@H]2C)cc1	none (no result: HCV inh, FBPA Giardia inh)
O=C(NCc1ccc2c(c1)OCO2)C1CCCN1C(=O)Nc1cccc(Cl)c1 (stereo not given)	none (no result: Vaccinia Venus, VACV mCherry inh)
COc1cccc(-c2ccc3ncnc(NCc4cccs4)c3c2)c1	HCMV inh inconclusive, FMDV antiviral inconclusive (no result: HCV inh)
Cc1ccccc1CNC(=O)Nc1ccc2c(c1)N(C)C(=O)c1ccccc1S2	Vaccinia Venus inconclusive, VACV mCherry inh inconclusive, HCMV inh -97, FMDV antiviral inconclusive (no result: HCV inh, FBPA Giardia inh)
O=S1(=O)C2CC3CCC2(CN1Cc1ccccc1)O3 (stereo not given)	none (no result: Vaccinia Venus, VACV mCherry inh, HCMV inh, HCV inh, FMDV antiviral)
COc1ccc(C2C(C(=O)/C=C/c3ccco3)=C(O)C(=O)N2CCN2CCOCC2)cc1 (stereo not given)	HCV inh 11µM, FBPA Giardia inh inconclusive
O=C1/C(=C/c2cccc(Br)c2)SC(=S)N1CCC(=O)N(CCO)c1ccccc1	HCMV inh -104 (no result: Vaccinia Venus, VACV mCherry inh)
CC(C)NC(=O)CC1(C)N=C(c2cccc3ccccc23)N(C)O1 (stereo not given)	none (no result: Vaccinia Venus, VACV mCherry inh, HCV inh, FMDV antiviral, FBPA Giardia inh)
C=CC[C@@H](CC(=O)N(CCO)Cc1ccccc1)C(=O)NC[C@@H](OC(=O)[C@@H](CC=C)CC(=O)OC(C)(C)C)c1ccccc1	HCV inh 10µM, FMDV antiviral inconclusive (no result: FBPA Giardia inh)
Cc1cccc(-c2ccc(NC(=O)C3CCN(CC4CC4)CC3)cc2)c1	HCV inh 10µM
CC(C)(C)CC(=O)NCC(c1ccc2c(c1)OCO2)N1CCN(c2ccccc2)CC1 (stereo not given)	none (no result: HCV inh, FBPA Giardia inh)
CCN1C(=O)c2ccccc2S(=O)c2ccc(C(=O)NCc3ccc(C(F)(F)F)cc3)cc21 (stereo not given)	none (no result: Vaccinia Venus, VACV mCherry inh, HCV inh, FMDV antiviral, FBPA Giardia inh)
Cc1sc2ncnc(NCc3cccnc3)c2c1C	HCMV inh -61, HCV inh inconclusive
CCN(CC)CCNC(=O)Nc1ccc2c(c1)N(Cc1ccccc1)C(=O)c1ccccc1S2	Vaccinia Venus inconclusive, VACV mCherry inh inconclusive, HCMV inh -61 (no result: HCV inh, FBPA Giardia inh)
CCOc1cc(CNc2cccc3ccccc23)cc(Br)c1OCC(=O)NC(C)(C)C	HCV inh inconclusive (no result: HCMV inh, FMDV antiviral)
Cc1cccc(CNC(=O)CS(=O)(=O)c2cccc3nsnc23)c1	none (no result: HCV inh, FBPA Giardia inh)
Cc1ccc(-n2ncc3c(N4CCCCCC4)ncnc32)cc1Cl	HCMV inh -90, FMDV antiviral 63µM (no result: HCV inh, FBPA Giardia inh)
CCCCOc1ccc(CC(=O)NOC)cc1	none (no result: HCMV inh, HCV inh, FMDV antiviral, FBPA Giardia inh)
Cn1c(=O)oc2cc(S(=O)(=O)Nc3ccccc3O)ccc21	none
COc1ccccc1NC(=O)CSc1nnc2c3ccccc3n(C(C)C)c2n1	Vaccinia Venus inconclusive, HCMV inh -61, FMDV antiviral inconclusive (no result: HCV inh, FBPA Giardia inh)
Cc1ccc2c(c1)N(CC(=O)NCCCN1CCN(C)CC1)C(=O)CO2	HCMV inh -69 (no result: FBPA Giardia inh)
CC(OC(=O)CCN1C(=O)C2CC=CCC2C1=O)C(=O)Nc1ccc(F)cc1 (stereo not given)	none (no result: FBPA Giardia inh)
COc1ccc(-c2cc3c(=O)n(CC(=O)N4CCCC4)ncn3n2)cc1	none (no result: Vaccinia Venus, VACV mCherry inh, FBPA Giardia inh)
O=C(c1cc(COc2c(F)cccc2F)on1)N1CC[C@@H]2CCCC[C@H]2C1	none (no result: HCV inh, FBPA Giardia inh)
Cc1cc(Nc2ccc(C(C)C)cc2)nc(-n2nc(C)cc2C)n1	HCMV inh -91 (no result: HCV inh, FBPA Giardia inh)
c1ccc(OCCOCCN2CCN(C(c3ccccc3)c3ccccc3)CC2)cc1	VACV mCherry inh inconclusive, HCMV inh inconclusive, HCV inh inconclusive
COc1ccccc1NC(=O)c1cccc(S(=O)(=O)N2CCN(Cc3ccccc3)CC2)c1	HCV inh 10µM (no result: FBPA Giardia inh)
Cc1cccc(NC(=O)CSc2nc3ccc(NC(=O)COc4ccccc4C)cc3s2)c1	none (no result: HCV inh, FBPA Giardia inh)
COC(=O)c1ccc(Oc2nc(C)cc(Oc3ccccc3)n2)cc1	none
OCC1OC(Oc2c[nH]c3ccccc23)C(O)C(O)C1O (stereo not given)	HCMV inh -98 (no result: FBPA Giardia inh)
COC(=O)c1cccc(Nc2c(-c3cc(Br)ccc3O)nc3nc[nH]n23)c1	none (no result: HCV inh, FBPA Giardia inh)
CC(=O)Nc1ccc(NC(=O)CCn2cnnn2)cc1	none
CCC1(O)C(=O)OCc2c1cc1n(c2=O)Cc2cc3cc(O)ccc3nc2-1 (stereo not given)	Vaccinia Venus inconclusive, VACV mCherry inh inconclusive, HCMV inh -107 (no result: FBPA Giardia inh)
COCCN(C(=O)CCC(=O)Nc1cc(C)on1)C(C(=O)NC(C)(C)C)c1ccccc1Cl (stereo not given)	HCMV inh -63
CSc1ncccc1C(=O)N1CCOc2ccc(C(C)(O)CCn3cccn3)cc2C1 (stereo not given)	none (no result: HCMV inh, HCV inh, FBPA Giardia inh)
CN1C(=O)CSc2ccc(NC(=O)NCc3cccnc3)cc21	HCMV inh -61, HCV inh inconclusive (no result: FMDV antiviral)
Cc1ccc(NC(=O)C2CCN(S(=O)(=O)c3c(C)noc3/C=C/c3ccco3)CC2)cc1C	HCMV inh inconclusive, FMDV antiviral inconclusive (no result: HCV inh, FBPA Giardia inh)
O=C(COC(=O)c1ccccc1OCc1cccc(Br)c1)Nc1ccc(Br)cc1	none (no result: HCMV inh, HCV inh, FMDV antiviral, FBPA Giardia inh)
CCN1C(=O)c2ccccc2Sc2ccc(C(=O)NC(C)C)cc21	HCMV inh -101 (no result: Vaccinia Venus, VACV mCherry inh)
COC1=CC(=O)c2ccccc2C1=O	Vaccinia Venus inconclusive, VACV mCherry inh inconclusive, HCV inh 1µM, FMDV antiviral inconclusive (no result: HCMV inh, FBPA Giardia inh)
Cc1cc(C(=O)NC2CCCc3c2cnn3-c2ccccc2F)nc(C)n1 (stereo not given)	none (no result: HCV inh, FBPA Giardia inh)
COc1ccc(CCN(Cc2cccs2)S(=O)(=O)c2ccc(-n3cnnn3)cc2)cc1OC	Vaccinia Venus inconclusive, VACV mCherry inh inconclusive, HCMV inh inconclusive, HCV inh 11µM, FMDV antiviral inconclusive
CS(=O)(=O)N1CCC[C@@]2(CCN(Cc3ccc(C#N)cc3)C2)C1	none (no result: Vaccinia Venus, VACV mCherry inh, HCMV inh, HCV inh)

From PubChem
